Source: paper PMC7862700, “An all-to-all approach to the identification of sequence-specific readers for epigenetic DNA modifications on cytosine”

Legend:
Test in all cases: DAPPL (digital affinity profiling via proximity ligation, sequencing); 10 mM Tris-HCl pH 7.5, 50 mM NaCl, 1 mM DTT, 4% glycerol, room temperature, 30 min; GST-TFs on glutathione beads, 16-mer random dsDNA library, 0.1% formaldehyde crosslink after washing; high values mean tight binding
Conditions in all cases: protein: recombinant; tags: N-terminal GST; dsDNA, one strand shown
[1] = molecular target: T1, ERF (Homo sapiens, UniProt P50548 1-548)
T1 sequence: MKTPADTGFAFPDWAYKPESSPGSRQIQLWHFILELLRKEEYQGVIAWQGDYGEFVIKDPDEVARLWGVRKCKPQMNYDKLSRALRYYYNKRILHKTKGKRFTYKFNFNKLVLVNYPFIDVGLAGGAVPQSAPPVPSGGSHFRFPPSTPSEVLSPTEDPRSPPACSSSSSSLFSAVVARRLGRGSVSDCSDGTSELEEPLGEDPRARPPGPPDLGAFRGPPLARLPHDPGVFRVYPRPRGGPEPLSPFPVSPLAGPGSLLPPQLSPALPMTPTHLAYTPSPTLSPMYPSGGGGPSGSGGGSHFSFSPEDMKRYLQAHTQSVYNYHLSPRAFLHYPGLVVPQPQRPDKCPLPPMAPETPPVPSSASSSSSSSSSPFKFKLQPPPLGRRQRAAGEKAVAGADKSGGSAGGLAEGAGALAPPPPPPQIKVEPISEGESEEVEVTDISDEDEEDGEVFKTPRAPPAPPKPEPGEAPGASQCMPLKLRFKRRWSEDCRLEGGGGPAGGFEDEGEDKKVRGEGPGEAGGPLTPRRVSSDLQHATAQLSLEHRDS
Summary of the method: (§1)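 GST fusions of human transcription factors were expressed in yeast and captured with glutathione beads. Once given DNA barcodes and pooled alongside a tag-only sample, they were incubated for 30 min at room temperature with 200 nmole of a random double-stranded 16-mer DNA library in Tris/NaCl/DTT/glycerol buffer, then washed, crosslinked (0.1% formaldehyde), proximity-ligated, PCR-amplified and sequenced on an Illumina NextSeq500. The binding signal of each hexamer is its read frequency for a factor divided by its frequency for the tag-only sample.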

[2] = molecular target: T2, ETV3L (Homo sapiens, UniProt Q6ZN32 1-361)
T2 sequence: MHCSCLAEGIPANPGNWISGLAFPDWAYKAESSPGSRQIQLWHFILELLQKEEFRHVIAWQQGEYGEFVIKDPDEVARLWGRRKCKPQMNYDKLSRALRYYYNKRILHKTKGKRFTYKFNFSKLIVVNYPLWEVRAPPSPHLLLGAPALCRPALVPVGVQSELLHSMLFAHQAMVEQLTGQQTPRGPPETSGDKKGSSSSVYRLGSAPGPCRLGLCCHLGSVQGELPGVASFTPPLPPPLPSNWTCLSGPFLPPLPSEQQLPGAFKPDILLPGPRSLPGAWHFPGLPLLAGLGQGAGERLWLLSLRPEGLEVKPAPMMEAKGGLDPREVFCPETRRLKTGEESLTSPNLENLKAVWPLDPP
Summary of the method: as §1

[3] = molecular target: T3, ETS2 (Homo sapiens, UniProt P15036 1-469)
T3 sequence: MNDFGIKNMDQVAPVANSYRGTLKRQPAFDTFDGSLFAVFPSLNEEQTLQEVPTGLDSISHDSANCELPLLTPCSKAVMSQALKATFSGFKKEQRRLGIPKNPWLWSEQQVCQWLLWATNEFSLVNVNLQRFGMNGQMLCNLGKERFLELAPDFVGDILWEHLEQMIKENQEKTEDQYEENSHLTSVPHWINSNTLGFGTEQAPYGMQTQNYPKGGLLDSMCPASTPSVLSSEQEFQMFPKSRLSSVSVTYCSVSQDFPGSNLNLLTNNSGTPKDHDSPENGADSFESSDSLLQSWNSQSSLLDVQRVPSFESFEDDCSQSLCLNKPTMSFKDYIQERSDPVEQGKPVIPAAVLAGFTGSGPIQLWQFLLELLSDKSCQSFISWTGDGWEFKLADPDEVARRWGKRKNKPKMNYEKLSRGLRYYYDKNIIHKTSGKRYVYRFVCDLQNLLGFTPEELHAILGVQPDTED
Summary of the method: as §1

[4] = molecular target: T4, SPDEF (Homo sapiens, UniProt O95238 1-335)
T4 sequence: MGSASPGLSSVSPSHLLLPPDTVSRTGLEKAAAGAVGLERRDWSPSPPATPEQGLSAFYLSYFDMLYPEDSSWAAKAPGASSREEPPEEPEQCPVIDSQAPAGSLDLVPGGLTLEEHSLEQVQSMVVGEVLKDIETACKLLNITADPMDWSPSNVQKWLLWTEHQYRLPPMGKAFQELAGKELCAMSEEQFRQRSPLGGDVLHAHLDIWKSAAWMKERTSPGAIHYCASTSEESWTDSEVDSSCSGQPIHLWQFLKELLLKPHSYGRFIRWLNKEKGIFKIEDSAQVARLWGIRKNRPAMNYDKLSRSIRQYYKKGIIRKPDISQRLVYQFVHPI
Summary of the method: as §1

[5] = molecular target: T5, ETV7 (Homo sapiens, UniProt Q9Y603 1-341)
T5 sequence: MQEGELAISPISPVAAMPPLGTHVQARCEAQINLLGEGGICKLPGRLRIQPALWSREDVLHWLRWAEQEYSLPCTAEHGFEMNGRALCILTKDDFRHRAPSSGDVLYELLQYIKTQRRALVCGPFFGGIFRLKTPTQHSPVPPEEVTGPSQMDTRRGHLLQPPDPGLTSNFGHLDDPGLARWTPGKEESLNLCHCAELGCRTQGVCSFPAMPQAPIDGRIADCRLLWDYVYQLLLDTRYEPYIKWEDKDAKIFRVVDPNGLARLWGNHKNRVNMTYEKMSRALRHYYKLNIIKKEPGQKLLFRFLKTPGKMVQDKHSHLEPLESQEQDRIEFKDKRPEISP
Summary of the method: as §1

[6] = molecular target: T6, ELF5 (Homo sapiens, UniProt Q9UKW6-2 1-255)
T6 sequence: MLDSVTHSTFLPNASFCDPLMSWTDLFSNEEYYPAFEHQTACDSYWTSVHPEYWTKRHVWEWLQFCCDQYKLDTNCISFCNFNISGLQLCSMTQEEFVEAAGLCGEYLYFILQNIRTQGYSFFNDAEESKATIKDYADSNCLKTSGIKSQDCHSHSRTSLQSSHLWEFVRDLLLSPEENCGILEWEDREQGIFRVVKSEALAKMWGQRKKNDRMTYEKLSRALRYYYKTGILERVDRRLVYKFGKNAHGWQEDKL
Summary of the method: as §1

[7] = molecular target: T7, ETV3 (Homo sapiens, UniProt P41162-2 1-143)
T7 sequence: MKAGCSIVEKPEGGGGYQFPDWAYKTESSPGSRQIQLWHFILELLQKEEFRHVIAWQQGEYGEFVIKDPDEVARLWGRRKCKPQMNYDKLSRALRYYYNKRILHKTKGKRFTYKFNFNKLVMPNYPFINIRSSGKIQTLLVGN
Summary of the method: as §1

[8] = molecular target: ETV6 (Homo sapiens, UniProt P41212 1-452)
Chain of ETV6 (P41212 whole entry): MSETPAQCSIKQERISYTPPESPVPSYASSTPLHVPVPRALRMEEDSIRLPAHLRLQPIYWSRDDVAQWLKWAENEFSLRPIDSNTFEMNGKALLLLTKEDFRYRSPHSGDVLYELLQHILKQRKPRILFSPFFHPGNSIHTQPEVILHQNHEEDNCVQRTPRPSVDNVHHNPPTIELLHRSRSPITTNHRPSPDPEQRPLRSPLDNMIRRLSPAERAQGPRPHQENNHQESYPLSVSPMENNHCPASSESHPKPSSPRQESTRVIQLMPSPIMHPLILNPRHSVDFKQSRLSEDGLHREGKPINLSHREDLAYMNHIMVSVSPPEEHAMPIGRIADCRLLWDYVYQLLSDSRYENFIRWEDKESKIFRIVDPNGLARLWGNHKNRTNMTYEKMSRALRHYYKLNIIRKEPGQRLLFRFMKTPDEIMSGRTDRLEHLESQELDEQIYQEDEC
Summary of the method: as §1

Row | Sequence | binding signal [1] | binding signal [2] | binding signal [3] | binding signal [4] | binding signal [5] | binding signal [6] | binding signal [7] | binding signal [8]
1 | AACATG | 1.21 fold enrichment (6-mer frequency, TF over GST control) | 1.17 fold enrichment (6-mer frequency, TF over GST control) | 1.14 fold enrichment (6-mer frequency, TF over GST control) | 1.11 fold enrichment (6-mer frequency, TF over GST control) | 1.05 fold enrichment (6-mer frequency, TF over GST control) | 1.15 fold enrichment (6-mer frequency, TF over GST control) | 1.11 fold enrichment (6-mer frequency, TF over GST control) | 1.25 fold enrichment (6-mer frequency, TF over GST control)
2 | TTCATA | 1.19 fold enrichment (6-mer frequency, TF over GST control) | 1.23 fold enrichment (6-mer frequency, TF over GST control) | 1.15 fold enrichment (6-mer frequency, TF over GST control) | 1.1 fold enrichment (6-mer frequency, TF over GST control) | 1.12 fold enrichment (6-mer frequency, TF over GST control) | 1.15 fold enrichment (6-mer frequency, TF over GST control) | 1.16 fold enrichment (6-mer frequency, TF over GST control) | 1.14 fold enrichment (6-mer frequency, TF over GST control)
3 | ATGTGC | 1.15 fold enrichment (6-mer frequency, TF over GST control) | 1.11 fold enrichment (6-mer frequency, TF over GST control) | 1.1 fold enrichment (6-mer frequency, TF over GST control) | 1.23 fold enrichment (6-mer frequency, TF over GST control) | 1.03 fold enrichment (6-mer frequency, TF over GST control) | 1.09 fold enrichment (6-mer frequency, TF over GST control) | 1.15 fold enrichment (6-mer frequency, TF over GST control) | 1.1 fold enrichment (6-mer frequency, TF over GST control)
4 | ATTATC | 1.36 fold enrichment (6-mer frequency, TF over GST control) | 1.39 fold enrichment (6-mer frequency, TF over GST control) | 1.29 fold enrichment (6-mer frequency, TF over GST control) | 1.34 fold enrichment (6-mer frequency, TF over GST control) | 1.18 fold enrichment (6-mer frequency, TF over GST control) | 1.31 fold enrichment (6-mer frequency, TF over GST control) | 1.37 fold enrichment (6-mer frequency, TF over GST control) | 1.29 fold enrichment (6-mer frequency, TF over GST control)
5 | TTCACC | 1.41 fold enrichment (6-mer frequency, TF over GST control) | 1.32 fold enrichment (6-mer frequency, TF over GST control) | 1.35 fold enrichment (6-mer frequency, TF over GST control) | 1.32 fold enrichment (6-mer frequency, TF over GST control) | 1.3 fold enrichment (6-mer frequency, TF over GST control) | 1.32 fold enrichment (6-mer frequency, TF over GST control) | 1.48 fold enrichment (6-mer frequency, TF over GST control) | 1.35 fold enrichment (6-mer frequency, TF over GST control)
6 | AAGCGC | 1.1 fold enrichment (6-mer frequency, TF over GST control) | 1.13 fold enrichment (6-mer frequency, TF over GST control) | 1.22 fold enrichment (6-mer frequency, TF over GST control) | 1.03 fold enrichment (6-mer frequency, TF over GST control) | 1.11 fold enrichment (6-mer frequency, TF over GST control) | 1.13 fold enrichment (6-mer frequency, TF over GST control) | 1.29 fold enrichment (6-mer frequency, TF over GST control) | 1.15 fold enrichment (6-mer frequency, TF over GST control)
7 | TGAAAC | 1.17 fold enrichment (6-mer frequency, TF over GST control) | 1.17 fold enrichment (6-mer frequency, TF over GST control) | 1.3 fold enrichment (6-mer frequency, TF over GST control) | 1.28 fold enrichment (6-mer frequency, TF over GST control) | 1.28 fold enrichment (6-mer frequency, TF over GST control) | 1.15 fold enrichment (6-mer frequency, TF over GST control) | 1.28 fold enrichment (6-mer frequency, TF over GST control) | 1.13 fold enrichment (6-mer frequency, TF over GST control)
8 | TTTATT | 1.21 fold enrichment (6-mer frequency, TF over GST control) | 1.44 fold enrichment (6-mer frequency, TF over GST control) | 1.21 fold enrichment (6-mer frequency, TF over GST control) | 1.2 fold enrichment (6-mer frequency, TF over GST control) | 1.31 fold enrichment (6-mer frequency, TF over GST control) | 1.24 fold enrichment (6-mer frequency, TF over GST control) | 1.33 fold enrichment (6-mer frequency, TF over GST control) | 1.28 fold enrichment (6-mer frequency, TF over GST control)
9 | TAGGCT | 1.37 fold enrichment (6-mer frequency, TF over GST control) | 1.16 fold enrichment (6-mer frequency, TF over GST control) | 1.29 fold enrichment (6-mer frequency, TF over GST control) | 1.24 fold enrichment (6-mer frequency, TF over GST control) | 1.35 fold enrichment (6-mer frequency, TF over GST control) | 1.09 fold enrichment (6-mer frequency, TF over GST control) | 1.14 fold enrichment (6-mer frequency, TF over GST control) | 1.24 fold enrichment (6-mer frequency, TF over GST control)
10 | TGCGCA | 1.11 fold enrichment (6-mer frequency, TF over GST control) | 1.11 fold enrichment (6-mer frequency, TF over GST control) | 1.18 fold enrichment (6-mer frequency, TF over GST control) | 1.02 fold enrichment (6-mer frequency, TF over GST control) | 1.03 fold enrichment (6-mer frequency, TF over GST control) | 1.06 fold enrichment (6-mer frequency, TF over GST control) | 1.14 fold enrichment (6-mer frequency, TF over GST control) | 1.07 fold enrichment (6-mer frequency, TF over GST control)
11 | AAGCTA | 1.18 fold enrichment (6-mer frequency, TF over GST control) | 1.2 fold enrichment (6-mer frequency, TF over GST control) | 1.14 fold enrichment (6-mer frequency, TF over GST control) | 1.16 fold enrichment (6-mer frequency, TF over GST control) | 1.2 fold enrichment (6-mer frequency, TF over GST control) | 1.11 fold enrichment (6-mer frequency, TF over GST control) | 1.2 fold enrichment (6-mer frequency, TF over GST control) | 1.1 fold enrichment (6-mer frequency, TF over GST control)
12 | AAAAGA | 1.24 fold enrichment (6-mer frequency, TF over GST control) | 1.1 fold enrichment (6-mer frequency, TF over GST control) | 1.22 fold enrichment (6-mer frequency, TF over GST control) | 1.1 fold enrichment (6-mer frequency, TF over GST control) | 1.1 fold enrichment (6-mer frequency, TF over GST control) | 1.13 fold enrichment (6-mer frequency, TF over GST control) | 1.07 fold enrichment (6-mer frequency, TF over GST control) | 1.21 fold enrichment (6-mer frequency, TF over GST control)
13 | ACTCTA | 1.56 fold enrichment (6-mer frequency, TF over GST control) | 1.39 fold enrichment (6-mer frequency, TF over GST control) | 1.39 fold enrichment (6-mer frequency, TF over GST control) | 1.38 fold enrichment (6-mer frequency, TF over GST control) | 1.34 fold enrichment (6-mer frequency, TF over GST control) | 1.41 fold enrichment (6-mer frequency, TF over GST control) | 1.48 fold enrichment (6-mer frequency, TF over GST control) | 1.33 fold enrichment (6-mer frequency, TF over GST control)
14 | TATTTC | 1.86 fold enrichment (6-mer frequency, TF over GST control) | 2.06 fold enrichment (6-mer frequency, TF over GST control) | 2.23 fold enrichment (6-mer frequency, TF over GST control) | 2 fold enrichment (6-mer frequency, TF over GST control) | 2.2 fold enrichment (6-mer frequency, TF over GST control) | 2.66 fold enrichment (6-mer frequency, TF over GST control) | 2.23 fold enrichment (6-mer frequency, TF over GST control) | 2.54 fold enrichment (6-mer frequency, TF over GST control)
15 | TGCCAC | 1.14 fold enrichment (6-mer frequency, TF over GST control) | 1.28 fold enrichment (6-mer frequency, TF over GST control) | 1.23 fold enrichment (6-mer frequency, TF over GST control) | 1.15 fold enrichment (6-mer frequency, TF over GST control) | 1.21 fold enrichment (6-mer frequency, TF over GST control) | 1.16 fold enrichment (6-mer frequency, TF over GST control) | 1.18 fold enrichment (6-mer frequency, TF over GST control) | 1.24 fold enrichment (6-mer frequency, TF over GST control)
